Assay results: PubChem BioAssay
Activity calls are given as the source filed them.

Assays:
[1] = test system: Plasmodium falciparum Sir2 (PF13_0152, Sir2A); assay: pfSir2 binders on small-molecule microarrays, primary screen, biochemical, small-molecule microarray, 635 nm fluorescence (AID 1098); conditions: small-molecule microarray binding, fluorescence 635 nm; higher = more signal;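 also: score merges spot fluorescence intensity with its signal-to-noise ratio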
[2] = small-molecule microarray binders of probe aDKK1, primary screen, biochemical, biotinylated probe, 635/667 nm fluorescence (AID 1099); conditions: higher = more signal;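 also: score merges 667nm spot fluorescence with signal to noise across triplicate slides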
[3] = small-molecule microarray binders of probe aCHRDL2, primary screen, biochemical, biotinylated probe, 635/667 nm fluorescence (AID 1100); conditions: higher = more signal
[4] = splicing luciferase reporter signal modulators, primary screen, spliceosome inhibition project, cell-based, HEK293, splice +/- reporter (AID 1101); conditions: luminescence, 24 h, higher = more signal, called active from +8 up or from −8 down;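 also: HEK293 cells carrying a splicing-competent luciferase reporter gene; test concentration not given here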
[5] = molecular target: Fibroblast growth factor 10 (Homo sapiens) (UniProt O15520); assay: FGF10 binders on small-molecule microarrays, primary screen, biochemical, small-molecule microarray, 635 nm fluorescence (AID 1102); conditions: FGF10 binding, fluorescence 635 nm, higher = more signal
Fibroblast growth factor 10 (Homo sapiens), sequence (O15520 whole entry, looked up): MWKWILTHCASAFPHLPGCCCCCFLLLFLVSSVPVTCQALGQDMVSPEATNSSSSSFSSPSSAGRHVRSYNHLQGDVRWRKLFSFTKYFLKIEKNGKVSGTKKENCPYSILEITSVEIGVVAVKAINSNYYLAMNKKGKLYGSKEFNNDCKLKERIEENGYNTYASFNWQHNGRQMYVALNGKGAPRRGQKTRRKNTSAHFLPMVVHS

[6] = test system: glycogen synthase kinase-3 (GSK3A per assay name; protocol says GSK3B); assay: GSK3 binders on small-molecule microarrays, primary screen, biochemical, small-molecule microarray, 635 nm fluorescence, GSK3A (AID 1103); conditions: small-molecule microarray binding, fluorescence 635 nm; higher = more signal; also: the record names both GSK3A and GSK3B
[7] = molecular target: Epidermal growth factor receptor (Homo sapiens) (UniProt P00533); assay: EGFR binders on small-molecule microarrays, primary screen, biochemical, small-molecule microarray, 635 nm fluorescence (AID 1104); conditions: EGFR binding, higher = more signal;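 also: score merges 667 nm emission intensity with spot signal to noise over triplicate slides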
Epidermal growth factor receptor (Homo sapiens), sequence (P00533 whole entry, looked up): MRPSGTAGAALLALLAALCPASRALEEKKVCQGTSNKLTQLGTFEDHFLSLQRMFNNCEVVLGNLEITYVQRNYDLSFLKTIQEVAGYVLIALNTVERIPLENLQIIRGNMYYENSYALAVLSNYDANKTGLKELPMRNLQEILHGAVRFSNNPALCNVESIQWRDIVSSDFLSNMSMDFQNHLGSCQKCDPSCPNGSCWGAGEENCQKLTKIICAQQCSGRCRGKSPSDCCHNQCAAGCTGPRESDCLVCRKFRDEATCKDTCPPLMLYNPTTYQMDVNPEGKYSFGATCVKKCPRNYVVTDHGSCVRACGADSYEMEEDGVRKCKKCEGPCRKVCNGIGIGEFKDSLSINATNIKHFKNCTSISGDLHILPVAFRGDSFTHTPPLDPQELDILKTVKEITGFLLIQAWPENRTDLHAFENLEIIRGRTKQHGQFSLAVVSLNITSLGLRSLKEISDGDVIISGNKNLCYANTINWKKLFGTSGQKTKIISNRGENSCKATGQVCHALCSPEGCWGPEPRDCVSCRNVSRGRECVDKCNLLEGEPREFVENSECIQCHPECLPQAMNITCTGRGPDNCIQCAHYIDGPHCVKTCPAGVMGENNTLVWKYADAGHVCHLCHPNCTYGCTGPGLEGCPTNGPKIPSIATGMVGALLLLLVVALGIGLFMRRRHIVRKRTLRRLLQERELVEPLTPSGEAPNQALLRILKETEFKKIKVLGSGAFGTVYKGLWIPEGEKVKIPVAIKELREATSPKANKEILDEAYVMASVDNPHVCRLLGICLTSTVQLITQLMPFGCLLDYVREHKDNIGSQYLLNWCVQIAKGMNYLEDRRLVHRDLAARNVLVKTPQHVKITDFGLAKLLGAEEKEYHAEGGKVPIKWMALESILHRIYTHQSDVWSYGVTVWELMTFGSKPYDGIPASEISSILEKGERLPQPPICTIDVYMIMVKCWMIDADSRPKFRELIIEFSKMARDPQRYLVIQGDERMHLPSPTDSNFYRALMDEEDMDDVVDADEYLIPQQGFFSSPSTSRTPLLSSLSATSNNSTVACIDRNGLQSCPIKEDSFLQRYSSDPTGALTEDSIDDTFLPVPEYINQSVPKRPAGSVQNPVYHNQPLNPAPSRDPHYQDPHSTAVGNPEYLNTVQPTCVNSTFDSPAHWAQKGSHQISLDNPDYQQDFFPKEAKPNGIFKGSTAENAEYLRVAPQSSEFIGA

[8] = molecular target: Follistatin-related protein 3 (Homo sapiens) (UniProt O95633); assay: FSTL3 binders on small-molecule microarrays, primary screen, biochemical, small-molecule microarray, 635 nm fluorescence (AID 1105); conditions: FSTL3 binding, higher = more signal;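 also: score merges emission near 667 nm and signal to noise per printed spot across three slides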
Follistatin-related protein 3 (Homo sapiens), sequence (O95633 whole entry, looked up): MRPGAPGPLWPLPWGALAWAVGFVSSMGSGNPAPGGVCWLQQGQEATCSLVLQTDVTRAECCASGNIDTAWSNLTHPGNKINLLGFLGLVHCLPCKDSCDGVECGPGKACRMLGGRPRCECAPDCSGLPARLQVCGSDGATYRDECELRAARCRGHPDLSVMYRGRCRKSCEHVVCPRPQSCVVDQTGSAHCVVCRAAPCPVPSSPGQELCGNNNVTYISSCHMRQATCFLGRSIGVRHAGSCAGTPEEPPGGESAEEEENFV

[9] = molecular target: Dickkopf-related protein 1 (Homo sapiens) (UniProt O94907); assay: DKK1 binders on small-molecule microarrays, primary screen, biochemical, small-molecule microarray, 635 nm fluorescence scan (AID 1106); conditions: DKK1 binding, higher = more signal;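 also: score merges emission near 667 nm with signal to noise over three replicate slides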
Dickkopf-related protein 1 (Homo sapiens), sequence (O94907 whole entry, looked up): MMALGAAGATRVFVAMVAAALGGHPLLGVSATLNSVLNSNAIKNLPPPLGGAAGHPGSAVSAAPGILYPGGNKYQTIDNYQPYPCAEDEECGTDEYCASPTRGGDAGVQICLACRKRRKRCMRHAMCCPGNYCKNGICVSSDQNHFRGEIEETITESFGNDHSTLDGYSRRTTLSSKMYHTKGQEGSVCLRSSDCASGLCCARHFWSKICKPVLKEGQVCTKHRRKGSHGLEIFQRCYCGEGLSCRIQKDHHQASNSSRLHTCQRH

[10] = test system: Inhibin beta A chain (activin A); assay: INHBA (activin A) binders on microarrays, primary screen, biochemical, small-molecule microarray, 635 nm fluorescence scan (AID 1107); conditions: small-molecule microarray binding, higher = more signal;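 also: mouse activin A protein probed at 4.33 µg/mL on printed slides; score merges bound-protein fluorescence near 667 nm with spot signal-to-noise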
[11] = test system: Human papillomavirus type 1a protein E7 (residues 44-93); assay: HPV1a E7 fragment binders on microarrays, primary screen, biochemical, small-molecule microarray, residues 44-93, 635 nm fluorescence (AID 1108); conditions: small-molecule microarray binding, fluorescence 635 nm; higher = more signal;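 also: E7 fragment applied at 1 µg/mL in TBST for 1 h at 4 C; score combines spot fluorescence with its signal to noise ratio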
[12] = modulators of HCV replicon luciferase signal, primary screen, HCV replication inhibitor project, Huh7 cells, luciferase reporter (AID 1109); conditions: 48 h, higher = more signal;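 also: huh7 hepatoma cells harbouring a luciferase neomycin HCV replicon reporter; luciferase luminescence as measure of HCV replicon replication; test concentration not given here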
[13] = molecular target: Left-right determination factor 2 (Homo sapiens) (UniProt O00292); assay: LEFTY2 binders on small-molecule microarrays, primary screen, biochemical, small-molecule microarray, 635 nm fluorescence scan (AID 1110); conditions: LEFTY2 binding, higher = more signal
Left-right determination factor 2 (Homo sapiens), sequence (O00292 whole entry, looked up): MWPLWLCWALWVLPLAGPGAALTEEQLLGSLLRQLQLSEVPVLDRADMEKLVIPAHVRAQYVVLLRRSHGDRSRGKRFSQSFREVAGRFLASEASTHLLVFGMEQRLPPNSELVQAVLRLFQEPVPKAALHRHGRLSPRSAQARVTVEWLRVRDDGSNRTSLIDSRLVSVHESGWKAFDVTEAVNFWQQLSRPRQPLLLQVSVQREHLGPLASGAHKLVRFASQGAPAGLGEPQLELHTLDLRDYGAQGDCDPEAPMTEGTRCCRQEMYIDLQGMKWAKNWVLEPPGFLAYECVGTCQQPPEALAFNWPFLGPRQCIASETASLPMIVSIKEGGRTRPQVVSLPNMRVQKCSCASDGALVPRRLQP

[14] = molecular target: Calmodulin-1 (Homo sapiens) (UniProt P0DP23); assay: CALM1 binders on microarrays, EGTA buffer, profiling panel, biochemical, small-molecule microarray, Cy5-labelled CALM1 (AID 1111); conditions: Cy5-CALM1 binding fluorescence, higher = more signal;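 also: labelled calmodulin applied in Tris saline Tween buffer holding calcium plus EGTA and DTT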
[15] = molecular target: Calmodulin-1 (Homo sapiens) (UniProt P0DP23); assay: calcium-bound CALM1 binders on microarrays, profiling panel, artefact control for SMM control-protein annotation, biochemical, small-molecule microarray, Cy5-labelled CALM1, plus calcium (AID 1112); conditions: Cy5-CALM1 binding fluorescence, higher = more signal;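 also: score merges spot fluorescence with signal to noise from triplicate slides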
[16] = small-molecule microarray binders of probe aWnt5a, primary screen, biochemical, biotinylated probe, 635/667 nm fluorescence (AID 1113); conditions: higher = more signal;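 also: score merges 667 nm fluorescence intensity with signal-to-noise per printed feature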
[17] = small-molecule microarray binders of probe aShh, primary screen, biochemical, biotinylated probe, 635/667 nm fluorescence (AID 1114); conditions: higher = more signal;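 also: probe is biotin-labelled aShh protein from a stem cell growth factor screen; measures binding of labelled protein to compounds printed on the slide; score merges feature fluorescence at 667 nm with signal-to-noise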
[18] = small-molecule microarray binders of probe aNog, primary screen, biochemical, biotinylated probe, 635/667 nm fluorescence (AID 1115); conditions: higher = more signal;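 also: probe is biotinylated aNog protein used at 0.15 µg/mL for 1 h at 4 C; z-score combines 667 nm fluorescence of each spot with its signal to noise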
[19] = molecular target: Torsin-1A-interacting protein 1 (Homo sapiens) (UniProt Q5JTV8); assay: LAP1 binders from COS7 cell lysate, primary screen, small-molecule microarray, 635/667 nm fluorescence (AID 1116); conditions: COS7-hLAP1 lysate binding, 635 nm fluorescence, higher = more signal
Torsin-1A-interacting protein 1 (Homo sapiens), sequence (Q5JTV8 whole entry, looked up): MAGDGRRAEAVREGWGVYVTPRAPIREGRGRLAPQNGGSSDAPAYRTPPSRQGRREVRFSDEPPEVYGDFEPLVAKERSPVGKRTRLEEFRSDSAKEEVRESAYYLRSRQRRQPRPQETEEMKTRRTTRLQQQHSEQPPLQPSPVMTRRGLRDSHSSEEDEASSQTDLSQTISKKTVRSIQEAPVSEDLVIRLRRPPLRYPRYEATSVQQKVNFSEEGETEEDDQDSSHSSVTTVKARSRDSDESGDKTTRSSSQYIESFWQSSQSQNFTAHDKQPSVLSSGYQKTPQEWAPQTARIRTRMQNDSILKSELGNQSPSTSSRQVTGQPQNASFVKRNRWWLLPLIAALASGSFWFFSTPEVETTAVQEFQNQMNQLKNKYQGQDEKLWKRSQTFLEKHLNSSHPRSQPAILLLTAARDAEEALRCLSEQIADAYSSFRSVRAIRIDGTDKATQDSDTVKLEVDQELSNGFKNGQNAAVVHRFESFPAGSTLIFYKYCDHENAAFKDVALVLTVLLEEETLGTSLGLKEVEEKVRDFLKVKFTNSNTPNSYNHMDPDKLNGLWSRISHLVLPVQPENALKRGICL

[20] = molecular target: Alpha-bungarotoxin (Bungarus multicinctus) (UniProt P60615); assay: alpha-bungarotoxin binders on microarray, profiling panel, artefact control for SMM control protein annotation, biochemical, small-molecule microarray, Alexa647 label, 635/667 nm fluorescence (AID 1117); conditions: alpha-BTX-A647 binding fluorescence, higher = more signal
Alpha-bungarotoxin (Bungarus multicinctus), sequence (P60615 whole entry, looked up): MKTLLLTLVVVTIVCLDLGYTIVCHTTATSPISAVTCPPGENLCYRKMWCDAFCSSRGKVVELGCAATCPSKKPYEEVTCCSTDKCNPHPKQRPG

Compound	composite z-score [1]	composite z-score [2]	composite z-score [3]	z-score [4]	composite z-score [5]	composite z-score [6]	composite z-score [7]	composite z-score [8]	composite z-score [9]	composite z-score [10]	composite z-score [11]	z-score [12]	composite z-score [13]	composite z-score [14]	composite z-score [15]	composite z-score [16]	composite z-score [17]	composite z-score [18]	composite z-score [19]	composite z-score [20]
CC(C)CNC(=O)[C@@H]1c2ccccc2C(=O)N(CC23CC4CC(CC(C4)C2)C3)[C@H]1c1ccc(CO)cc1	0.248	0.031	0.446	-1.46 (inactive)	0.124	1.02	0.0591	0.777	-0.0314	0.471	1.34	-1.05	0.0408	0.725	0.769	-0.0685	0.14	-0.436	0.862	1.15
COC(=O)[C@@]1(Cc2ccccc2)[C@@H]2[C@@H](CC(=O)[C@H]2CC(=O)C(=O)N(C)C)CN1C(=O)c1ccccc1	1.05	0.0889	0.929	-0.155 (inactive)	0.225	-0.901	-0.185	-0.0272	-0.782	0.988	0.426	-0.96	-0.116	0.518	0.599	0.0078	-0.0322	0.859	1.38	0.43
O=C1OCCC=C[C@H]2OC34C=CCN(c5ccc(Cl)cc5)C(=O)[C@H]3N(CCO)C(=O)[C@@H]4C12 (stereo not given in full)	-0.358	-0.208	0.266	-0.343 (inactive)	-0.45	-0.695	-0.723	-0.683	-0.568	-1.16	-0.646	0.318	-1.34	-0.585	-0.1	-0.239	-0.262	-0.274	-0.855	-0.957
CCC[C@@H]1[C@@H](Sc2ccccc2)[C@@H](C(=O)O)[C@H](c2ccc(C)cc2)N1S(=O)(=O)c1ccc(C)cc1	1.05	0.505	0.284	-0.114 (inactive)	1.25	1.36	0.163	1.34	0.188	0.267	1.47	-1.57	0.241	1.87	0.859	0.108	-0.0866	-0.0987	0.425	1.41
COCCOC(=O)N1C(=O)[C@@]2(c3cc(C#CCCO)ccc31)[C@H](C(=O)N1CCc3cc(OC)c(OC)cc3C1)[C@H]1C(=O)O[C@H](c3ccccc3)[C@H](c3ccccc3)N1[C@@H]2c1ccccc1OCCO	1.64	-0.232	0.0036	-0.961 (inactive)	1.42	1.29	0.861	1.32	0.35	0.748	1.4	-1.75	0.473	1.43	0.013	0.186	-0.0146	0.596	0.325	0.477
Cc1ccc(S[C@]2(C(=O)NCCN3CCOCC3)CC(=O)N(C3CCCCC3)[C@@H]2c2ccc(CO)cc2I)cc1	0.567	-0.69	-0.13	-0.341 (inactive)	1.29	1.19	0.0803	1.19	-0.0675	0.714	1.46	-3.05	0.134	0.562	0.326	0.0214	0.23	-0.0098	1.37	1.23
COc1cccc(C[C@H]2C[C@@H](CO[Si](C(C)C)(C(C)C)C(C)C)N3C(=O)[C@@]4(C(C)=O)O[C@@]23[C@@H]2C(=O)N(C)C(=O)[C@@H]24)c1	0.95	-0.0648	-0.197	-0.989 (inactive)	1.22	0.5	0.494	1.17	1.62	-0.0336	1.04	-2.81	0.901	0.05	-0.587	-0.0364	0.131	0.0974	0.272	-0.378
NCCCC[C@@H]1NC(=O)[C@H]2C[C@@H](C(=O)NCc3ccc(F)cc3)[C@@H](c3cccc(OCCO)c3)N2C1=O	1.43	0.0142	-0.142	-0.436 (inactive)	1.32	1.34	0.803	1.47	1.6	0.799	1.43	-2.1	1.13	0.986	-0.75	0.0077	-0.0119	0.127	1.92	0.538
NC(=O)[C@@]1(CCS(=O)(=O)c2ccccc2)COC(c2ccc(OCCCO)cc2)=N1	1.35	0.628	0.831	0.129 (inactive)	0.19	-0.123	-0.143	-0.232	-0.526	1.21	-0.244	-0.806	-0.323	1.12	0.549	-0.0495	0.138	-0.359	0.512	0.768
COCCOC(=O)N1C(=O)[C@@]2(c3cc(C#CC4(O)CCCCCC4)ccc31)[C@H](C(=O)N1CCc3cc(OC)c(OC)cc3C1)[C@H]1C(=O)O[C@H](c3ccccc3)[C@H](c3ccccc3)N1[C@@H]2c1ccc(O)cc1	0.974	0.142	0.248	0.543 (inactive)	1.02	1.32	0.648	1.02	0.639	0.122	1.02	-1.01	0.729	0.621	-0.394	-0.0512	0.191	-0.411	1.12	1.17
C=CCC(OC(C)=O)[C@@H]1[C@@H](N(Cc2cc3ccccc3o2)C(=O)c2cccc3ccccc23)c2cc(OCCCO)ccc2N1C(=O)c1ccc2ccccc2c1 (stereo not given in full)	-0.459	0.245	0.246	-1.18 (inactive)	0.0473	-0.553	-0.0798	0.182	0.0022	0.867	-0.0617	-0.0143	-0.338	-0.0758	0.63	0.0047	-0.138	-0.12	0.414	0.0671
CCOC(=O)C1=CC[C@@H](c2ccccc2Cl)N(S(=O)(=O)c2ccc(C)cc2)[C@H]1c1cccc(OC)c1	0.662	-0.0972	-0.335	0.751 (inactive)	0.331	0.269	-0.055	0.536	-0.237	0.406	0.414	-0.587	-0.0038	0.107	0.369	0.0382	0.123	0.216	0.111	0.253
